Inconclusive results are not listed. Calls of active or inactive are those of the source. Unless noted, calls come from the whole dose curve; as a rule, active = well fitted curve in the direction sought with a large enough effect in the repeat runs; inconclusive = weak or mixed curves; inactive = no such curve, though single readings can be large; an effect the other way counts as inactive or inconclusive.
Key:
[1] = qHTS assay to identify small molecule antagonists of the estrogen related receptor signaling pathway with the pleiotropic PPARgamma coactivator (PGC) from Tox21 10K library - cell viability counter screen (AID 1224840; active = well fitted cell-killing curve with a large enough effect in the repeat runs, not every such curve was filed as active; note: nearly all actives have a fitted effect of over 40% in size)
How it was run: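 Cell viability is measured by CellTiter-Fluor fluorescence in PGC/ERR cells that receive compounds after a 6-hour attachment period and are then incubated 17.5 hours at 37 C.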

[2] = qHTS assay to identify small molecule antagonists of the estrogen related receptor signaling pathway with the pleiotropic PPARgamma coactivator (PGC) from Tox21 10K library (AID 1224841; call rule not given here; note: series mostly up to about 92 µM; actives are mostly falling curves and most rising ones were filed inactive; nearly all actives have a fitted effect of over 50% in size)
How it was run: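 Cells stably carrying the PGC/ERR reporter, seeded at 2,000 per well, received pin-transferred compounds 6 h post-plating. Exposure lasted 18 h at 37 C. Signal: One-Glo luminescence.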

[3] = qHTS assay to identify small molecule agonists of the estrogen related receptor signaling pathway with the pleiotropic PPARgamma coactivator (PGC) from Tox21 10K library (AID 1224842); note: nearly all actives have a fitted effect of over 15% in size
How it was run: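 PGC/ERR reporter cells (NTP line) were seeded 2,000 per well, rested 6 h at 37 C/5% CO2, then pin-dosed with compounds in DMSO for 18 h at 37 C; luciferase read by One-Glo luminescence after 30 min at room temperature.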

[4] = qHTS assay to identify small molecule agonists of H2AX (AID 1224845; active = well fitted activation curve with a large enough effect in the signal ratio in the repeat runs, not every such curve was filed as active; the % refers to the signal ratio)
How it was run: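 Wild-type CHO-K1 cells plated overnight, then exposed 3 hr at 37C to compounds at 15 concentrations (0.76% DMSO). Lysed, then HTRF anti-pH2AX(S139)-cryptate/anti-H2AX-d2 detection after 24 hr at room temperature; emissions 665 and 620 nm.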

[5] = qHTS assay to identify small molecule agonists of the hypoxia (HIF-1) signaling pathway (AID 1224846; active = well fitted activation curve with a large enough effect in the signal ratio in the repeat runs, not every such curve was filed as active; the % refers to the signal ratio)
How it was run: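 Agonist mode reporter screen. ME-180 cells stably expressing bla under HRE control received test compounds in DMSO for 17 hrs (37C, 5% CO2), and beta-lactamase activity was then detected with the CCF4-AM FRET substrate.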

[6] = qHTS assay to identify small molecule agonists of H2AX - cell viability counter screen (AID 1224847; calls by dose curve; note: top concentration of the series differs between compounds; nearly all actives have a fitted effect of over 30% in size)
How it was run: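 Counter-screen for viability: CellTiter-Glo ATP luminescence read after 3 h compound treatment (15-point titration, 0.76% DMSO final) of CHO-K1 cells at 37C, with 30 min room-temperature reagent incubation.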

[7] = qHTS assay to identify small molecule antagonists of the estrogen related receptor (ERR) signaling pathway from Tox21 library (AID 1224848); note: nearly all actives have a fitted effect of over 50% in size
How it was run: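 First, 2,000 ERR cells per well were plated and held 6 h at 37 C/5% CO2. Next, compounds in DMSO were pinned in and left 18 h at 37 C. Finally, ONE-Glo was added and luminescence read after 30 min at room temperature.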

[8] = qHTS assay to identify small molecule agonists of the estrogen related receptor (ERR) signaling pathway from Tox21 library (AID 1224849; calls by dose curve; note: nearly all actives have a fitted effect of over 15% in size)
How it was run: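 Quantitative HTS in agonist format: NTP ERR cell line, compounds transferred in DMSO after 6 h plating, 18 h incubation at 37 C, ONE-Glo luminescence endpoint.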

[9] = qHTS RealTime-Glo MT Cell Viability Assay in HepG2 cells - 24 hour (AID 1224867); note: nearly all actives have a fitted effect of over 50% in size
How it was run: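 HepG2 cells were seeded at 600 cells/well together with NanoLuc luciferase and a cell-permeant prosubstrate, preincubated 5 h at 37 C/5% CO2, then pin-dosed with compounds in DMSO. Nonlytic luminescence from viable cells was read at each time point.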

[10] = qHTS RealTime-Glo MT Cell Viability Assay in HEK293 cells - 32 hour (AID 1224868); note: top concentration of the series differs between compounds; nearly all actives have a fitted effect of over 50% in size
How it was run: (§1)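 HEK293 cells were seeded at 600 cells/well together with NanoLuc luciferase and cell-permeant prosubstrate, preincubated 5 h at 37 C/5% CO2, then given compound in DMSO by pintool. Luminescence from viable-cell prosubstrate reduction was read repeatedly over 40 h.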

[11] = A CellTox Green Cytotoxicity Assay to monitor cytotoxicity in HEK293 cells - 0 hour (AID 1224869); note: nearly all actives have a fitted effect of over 50% in size
How it was run: (§2)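 Dead-cell fluorescence measured kinetically: asymmetric cyanine dye, HEK293, 600 cells/well, 5 h settle, 23 nL cpd/DMSO, 37 C, reads 0–40 h every 8 h.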

[12] = qHTS RealTime-Glo MT Cell Viability Assay in HepG2 cells - 40 hour (AID 1224870); note: nearly all actives have a fitted effect of over 50% in size
How it was run: (§3)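 HepG2 cells mixed with RealTime-Glo MT reagents (NanoLuc plus cell-permeant prosubstrate) were seeded at 600 cells/well, incubated 5 h at 37 C/5% CO2, then pinned with compounds in DMSO; nonlytic luminescence tracked viability during 40 h treatment.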

[13] = A CellTox Green Cytotoxicity Assay to monitor cytotoxicity in HEK293 cells - 40 hour (AID 1224871); note: nearly all actives have a fitted effect of over 45% in size
How it was run: as §2

[14] = qHTS RealTime-Glo MT Cell Viability Assay in HEK293 cells - 16 hour (AID 1224872)
How it was run: as §1

[15] = qHTS RealTime-Glo MT Cell Viability Assay in HepG2 cells - 8 hour (AID 1224873); note: nearly all actives have a fitted effect of over 55% in size
How it was run: as §3

[16] = qHTS RealTime-Glo MT Cell Viability Assay in HEK293 cells - 40 hour (AID 1224874); conditions: RealTime-Glo luminescence; max response: hits give low values; note: nearly all actives have a fitted effect of over 50% in size
How it was run: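 600 HEK293 cells per well, dispensed already mixed with RealTime-Glo MT reagents. Compound dosing came 5 h later. The same wells were read for luminescence at 0, 8, 16, 24, 32 and 40 h of exposure at 37 C.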

[17] = A CellTox Green Cytotoxicity Assay to monitor cytotoxicity in HEK293 cells - 24 hour (AID 1224875); note: series mostly up to about 77 µM; nearly all actives have a fitted effect of over 45% in size
How it was run: as §2

[18] = molecular target: Thyrotropin receptor (Homo sapiens) (UniProt P16473); assay: qHTS assay to identify small molecule agonists of the thyroid stimulating hormone receptor (TSHR) signaling pathway (AID 1224843; calls by dose curve; note: nearly all actives have a fitted effect of over 45% in size)
How it was run: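 Compounds are titrated over 15 concentrations, in triplicate, onto TSHR-HEK293 cells seeded at 800/well. Plates sit 30 min at room temperature before cAMP-d2 and anti-cAMP cryptate are added; signal is read after a further hour.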

[19] = qHTS assay to identify small molecule agonists of the hypoxia (HIF-1) signaling pathway - cell viability counter screen (AID 1224844; calls by dose curve; note: nearly all actives have a fitted effect of over 50% in size)
How it was run: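 Viability counter screen: HRE-bla ME-180 cells plated 5 hrs before compound addition, treated 17 hrs at 37C and 5% CO2, then CellTiter-Glo added after the FRET reporter read; luminescence after 30 min.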
% is set by controls: 0 for no effect and ±100 for the full control effect.

Thyrotropin receptor (Homo sapiens), sequence (P16473 whole entry, looked up): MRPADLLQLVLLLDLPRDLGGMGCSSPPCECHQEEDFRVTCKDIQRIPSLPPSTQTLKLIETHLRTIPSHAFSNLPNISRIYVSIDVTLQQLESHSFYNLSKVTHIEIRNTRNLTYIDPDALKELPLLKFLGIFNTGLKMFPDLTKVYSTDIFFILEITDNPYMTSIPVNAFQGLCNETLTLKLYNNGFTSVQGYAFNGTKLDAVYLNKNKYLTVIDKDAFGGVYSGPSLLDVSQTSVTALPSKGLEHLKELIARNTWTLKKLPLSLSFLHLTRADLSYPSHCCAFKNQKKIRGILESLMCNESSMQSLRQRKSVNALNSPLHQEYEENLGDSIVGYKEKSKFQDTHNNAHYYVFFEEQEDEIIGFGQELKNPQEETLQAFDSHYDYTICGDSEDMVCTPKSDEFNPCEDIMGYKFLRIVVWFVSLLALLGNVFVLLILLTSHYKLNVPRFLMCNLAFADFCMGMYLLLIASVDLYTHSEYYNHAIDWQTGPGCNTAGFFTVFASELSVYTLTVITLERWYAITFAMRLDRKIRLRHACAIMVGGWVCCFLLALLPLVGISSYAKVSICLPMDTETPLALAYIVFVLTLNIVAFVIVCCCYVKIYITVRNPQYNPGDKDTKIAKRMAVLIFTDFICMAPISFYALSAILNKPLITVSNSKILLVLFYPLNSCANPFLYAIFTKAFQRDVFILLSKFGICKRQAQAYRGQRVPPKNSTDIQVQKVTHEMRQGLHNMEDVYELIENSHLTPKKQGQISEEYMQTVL

CC(C)(C)NCCO
inactive: outcome [1] | Potency [2] | outcome [3] | outcome [4] | outcome [5] | Potency [6] | Potency [7] | outcome [8] | outcome [9] | Potency [10] | Potency [11] | outcome [12] | Potency [13] | Potency [14] | outcome [15] | max response [16] 6.71% | Potency [17]

COc1cc2c3cc1Oc1cc(ccc1O)C[C@@H]1c4c(cc(OC)c(O)c4Oc4ccc(cc4)C[C@@H]3N(C)CC2)CC[N+]1(C)C
inactive: outcome [1] | outcome [18] | outcome [19] | outcome [4] | outcome [5] | Potency [6] | outcome [9] | Potency [10] | Potency [11] | outcome [12] | Potency [13] | Potency [14] | outcome [15] | max response [16] 3.06% | Potency [17]

C=C(C)C(=O)OCCCCCCOC(=O)C(=C)C
inactive: outcome [1] | Potency [2] | outcome [3] | outcome [19] | outcome [4] | outcome [5] | Potency [7] | outcome [8] | outcome [9] | Potency [10] | Potency [11] | outcome [12] | Potency [13] | Potency [14] | outcome [15] | max response [16] 6.48% | Potency [17]

CC(C)COC(=O)/C=C/c1ccccc1
inactive: outcome [1] | Potency [2] | outcome [3] | outcome [19] | outcome [4] | Potency [7] | outcome [8] | outcome [9] | Potency [10] | Potency [11] | outcome [12] | Potency [14] | outcome [15] | max response [16] -4.89%

C=CCCCCCCCCCCC
inactive: viability change, negative = cytotoxic [1] 1.26% [at 8.39 µM] | activation [18] -0.0254% [at 8.39 µM] | activity change, negative = cytotoxicity [19] 2.72% [at 6.97 µM] | activation (H2AX phosphorylation) [4] -0.58% [at 14 µM] | activation [5] -0.397% [at 7.01 µM] | activity change, negative = cytotoxicity [6] 3.67% [at 14 µM] | activity change, negative = cytotoxicity [9] 0.824% [at 6.97 µM] | activity change, negative = cytotoxic [10] 7.22% [at 6.97 µM] | cytotoxicity [11] 3.23% [at 6.97 µM] | activity change, negative = cytotoxic [12] -0.414% [at 6.97 µM] | cytotoxicity increase [13] 0.236% [at 6.97 µM] | activity change, negative = cytotoxicity [14] 6.31% [at 6.97 µM] | viability change, negative = cytotoxic [15] 1.47% [at 6.97 µM] | max response [16] 6.19%

O=P(O)(O)OCC(O)CO (stereo not drawn)
inactive: outcome [1] | Potency [2] | outcome [3] | outcome [19] | outcome [4] | Potency [6] | Potency [7] | outcome [8] | outcome [9] | Potency [10] | Potency [11] | outcome [12] | Potency [13] | Potency [14] | outcome [15] | max response [16] -2.63% | Potency [17]

O=[Si]=O
inactive: outcome [1] | Potency [2] | outcome [3] | outcome [19] | outcome [4] | outcome [5] | Potency [7] | outcome [8] | outcome [9] | Potency [10] | Potency [13] | Potency [14] | outcome [15] | max response [16] 0.247% | Potency [17]

O=C(c1ccc2c(c1)C(=O)OC2=O)c1ccc2c(c1)C(=O)OC2=O
inactive: outcome [1] | outcome [18] | outcome [19] | outcome [4] | outcome [5] | Potency [6] | outcome [9] | Potency [10] | Potency [11] | outcome [12] | Potency [13] | Potency [14] | outcome [15] | max response [16] -1.77% | Potency [17]

CC1(N)CCC(C(C)(C)N)CC1 (stereo not drawn)
inactive: outcome [1] | outcome [18] | outcome [19] | outcome [4] | Potency [6] | outcome [9] | Potency [10] | Potency [11] | outcome [12] | Potency [13] | Potency [14] | max response [16] -1.45%

COC(/C=C(\C)CCC=C(C)C)OC
inactive: outcome [1] | outcome [18] | outcome [19] | outcome [4] | Potency [6] | outcome [9] | Potency [10] | outcome [12] | Potency [13] | Potency [14] | outcome [15] | max response [16] 4.55%

CCN(CC)C(=O)C1CN2CCc3cc(OC)c(OC)cc3C2CC1OC(C)=O (stereo not drawn)
inactive: outcome [1] | outcome [18] | outcome [19] | outcome [4] | outcome [5] | Potency [6] | outcome [9] | Potency [10] | Potency [11] | Potency [13] | Potency [14] | outcome [15] | max response [16] -4.78% | Potency [17]

C=C[C@@H](C)CCC=C(C)C
inactive: outcome [1] | outcome [18] | outcome [19] | outcome [4] | outcome [5] | Potency [6] | outcome [9] | Potency [10] | Potency [11] | outcome [12] | Potency [13] | Potency [14] | max response [16] 9.85% | Potency [17]

CCCCCCCCCCCCOC(C)=O
inactive: outcome [1] | outcome [18] | outcome [19] | outcome [4] | outcome [5] | Potency [6] | outcome [9] | Potency [11] | outcome [12] | Potency [13] | Potency [14] | outcome [15] | Potency [17]

c1ccc(CNc2ncnc3nc[nH]c23)cc1
inactive: outcome [1] | outcome [18] | outcome [19] | outcome [4] | Potency [6] | outcome [9] | Potency [11] | Potency [13] | outcome [15]

CCOC(=O)OCC/C(SC(=O)OCC)=C(\C)N(C=O)Cc1cnc(C)nc1N
inactive: outcome [1] | outcome [18] | outcome [19] | outcome [4] | Potency [6] | outcome [9] | Potency [10] | Potency [11] | Potency [13] | Potency [14] | outcome [15] | max response [16] 4.82% | Potency [17]

O=C(CN1CCN(Cc2ccc3c(c2)OCO3)CC1)N1c2ccccc2Sc2ccccc21
inactive: outcome [1] | outcome [18] | outcome [19] | outcome [4] | outcome [5] | Potency [6] | outcome [9] | Potency [11] | outcome [12] | Potency [13] | Potency [14] | Potency [17]

— PubChem BioAssay (Tox21)
